Where “and” joins values, the source holds several entries; their conditions need not be identical. Identical values can stand only once. Compounds without any hit were thinned out: in the full panel of roughly 83,000, 20% have a hit.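 In brief: 96-well plates, 48 h treatment, single concentration, percent growth endpoint.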 Calls of active or inactive are those of the source. The calls were made as follows: active = growth percent below 10; inactive = the rest.
Legend:
Assay in all cases: NCI-60 one-dose screen, 48 h (100 = growth as untreated, 0 = no growth, -100 = all killed)
[1] = system: NCI-H23 lung
[2] = system: NCI-H226 lung
[3] = system: NCI-H322M lung
[4] = system: HOP-62 NSCLC
[5] = system: NCI-H460 lung
[6] = system: HOP-92 NSCLC
[7] = system: NCI-H522 lung
[8] = system: 786-0 renal
[9] = system: COLO 205 colon
[10] = system: DU-145 prostate
[11] = system: MALME-3M melanoma
[12] = system: MDA-MB-231 breast
[13] = system: RXF 393 renal
[14] = system: SF-268 CNS
[15] = system: SF-295 CNS
[16] = system: SF-539 CNS
[17] = system: UACC-257 melanoma
[18] = system: M14 melanoma
[19] = system: A549/ATCC NSCLC; settings: 10 µM unless noted
[20] = system: K-562 leukemia; settings: 10 µM unless noted

Measured: growth

CC/C(=C(\c1ccc(O)cc1)c1ccc(OCCN(C)C(=O)COCCNC(=O)Cc2ccc3c(c2)CN([C@@H]2CCC(=O)NC2=O)C3=O)cc1)c1ccccc1
inactive: [1]; 1 µM 102% | [1]; 10 µM 86.6% | [2]; 1 µM 77.4% | [3]; 1 µM 77.5% | [3]; 10 µM 37.9% | [4]; 1 µM 72% | [4]; 10 µM 16.2% | [5]; 1 µM 124% | [5]; 10 µM 106% | [7]; 1 µM 92.2% | [7]; 10 µM 95.3% | [8]; 1 µM 94% | [8]; 10 µM 90.6% | [9]; 1 µM 72.2% | [9]; 10 µM 33.8% | [10]; 1 µM 103% | [10]; 10 µM 104% | [11]; 1 µM 24.7% | [13]; 1 µM 100% | [13]; 10 µM 99.4% | [14]; 1 µM 77% | [14]; 10 µM 51.8% | [15]; 1 µM 103% | [15]; 10 µM 81.9% | [16]; 1 µM 78.3% | [16]; 10 µM 55.1% | [17]; 1 µM 96.4% | [17]; 10 µM 95.4% | [18]; 1 µM 82.1% | [18]; 10 µM 68.9%
active: [2]; 10 µM 6.46% | [6]; 1 µM 8.46% | [6]; 10 µM -0.223% | [11]; 10 µM -13.3% | [12]; 1 µM -5.08% | [12]; 10 µM -26.3%

Nc1nn2c(-c3cc4cc(Br)ccc4oc3=O)ccnc2c1N=Nc1ccccc1
active: [1]; 10 µM unless noted 1.73% | [2]; 10 µM unless noted -55.6% | [3]; 10 µM unless noted 8.62% | [4]; 10 µM unless noted 1.3% | [5]; 10 µM unless noted -28% | [6]; 10 µM unless noted -18.8% | [7]; 10 µM unless noted -51.6% | [8]; 10 µM unless noted -3.59% | [12]; 10 µM unless noted -36.8% | [13]; 10 µM unless noted -53% | [14]; 10 µM unless noted -28.4% | [15]; 10 µM unless noted 9.13% | [16]; 10 µM unless noted -84.4%
inactive: [19] 53.4% | [9]; 10 µM unless noted 80.2% | [10]; 10 µM unless noted 37.1% | [20] 83.2% | [11]; 10 µM unless noted 26.2% | [17]; 10 µM unless noted 61.8% | [18]; 10 µM unless noted 74.9%

CC(=O)Nc1ccc(S(=O)(=O)Nc2ccc(-c3ccc4c(c3)NC(=O)/C4=C\c3ccc[nH]3)cc2)cc1
inactive: [1]; 10 µM unless noted 42.1% | [2]; 10 µM unless noted 85% | [3]; 10 µM unless noted 64.8% | [4]; 10 µM unless noted 87% | [5]; 10 µM unless noted 38.6% | [6]; 10 µM unless noted 91.5% | [7]; 10 µM unless noted 75.2% | [19] 79.6% | [8]; 10 µM unless noted 104% | [9]; 10 µM unless noted 96.6% | [10]; 10 µM unless noted 93.4% | [20] 64.8% | [11]; 10 µM unless noted 92.5% | [12]; 10 µM unless noted 88.7% | [13]; 10 µM unless noted 107% | [14]; 10 µM unless noted 112% | [15]; 10 µM unless noted 94.9% | [16]; 10 µM unless noted 84% | [17]; 10 µM unless noted 102%

COc1ccc(C(=O)NNC(=O)CSc2nc3sc4c(c3c(=O)n2-c2ccc(Cl)cc2)CCCC4)cc1
active: [16]; 10 µM unless noted -55.2%
inactive: [1]; 10 µM unless noted 63.2% | [2]; 10 µM unless noted 33.1% | [3]; 10 µM unless noted 73.5% | [4]; 10 µM unless noted 18.7% | [5]; 10 µM unless noted 87.2% | [6]; 10 µM unless noted 60.8% | [7]; 10 µM unless noted 59% | [19] 86.7% | [8]; 10 µM unless noted 102% | [9]; 10 µM unless noted 118% | [10]; 10 µM unless noted 89% | [20] 56.7% | [11]; 10 µM unless noted 60.3% | [12]; 10 µM unless noted 44% | [13]; 10 µM unless noted 82.2% | [14]; 10 µM unless noted 84.3% | [15]; 10 µM unless noted 94.7% | [17]; 10 µM unless noted 100% | [18]; 10 µM unless noted 77.4%

O=C(CCl)Nc1ccc(C(=O)/C=C/c2cc3ccccc3nc2Cl)cc1
-99.1% (active) and 13.3% (inactive): [16]; 10 µM unless noted
-62.3% (active) and 42.9% (inactive): [18]; 10 µM unless noted
-85.3% (active) and 36.2% (inactive): [13]; 10 µM unless noted
-41.7% (active) and 23.9% (inactive): [8]; 10 µM unless noted
-15.5% (active) and 29.3% (inactive): [14]; 10 µM unless noted
-59.7% (active) and 28.6% (inactive): [20]
-84.1% (active) and 46.7% (inactive): [10]; 10 µM unless noted
-25.5% (active) and 42.3% (inactive): [15]; 10 µM unless noted
-91.6% (active) and 63.6% (inactive): [12]; 10 µM unless noted
-53.6% (active) and 19.5% (inactive): [5]; 10 µM unless noted
-87.2% (active) and 48.9% (inactive): [11]; 10 µM unless noted
-83.6% (active) and 34.9% (inactive): [1]; 10 µM unless noted
-8.06% (active) and 37.4% (inactive): [4]; 10 µM unless noted
-62.9% (active) and 76.9% (inactive): [7]; 10 µM unless noted
-64.4% (active) and 72.4% (inactive): [9]; 10 µM unless noted
inactive: [2]; 10 µM unless noted 12.4% and 14.5% | [3]; 10 µM unless noted 22.4% and 45.1% | [6]; 10 µM unless noted 46.9% and 65.3% | [19] 72.4% and 60.8% | [17]; 10 µM unless noted 24.4% and 58.7%

— PubChem BioAssay (NCI)
